Where “and” joins values, the source holds several entries; their conditions need not be identical. Equal entries are not always repeated. Results filed as inconclusive are left out. Calls of active or inactive are those of the source. Unless noted, calls come from the whole dose curve; as a rule, active = well fitted curve in the direction sought with a large enough effect; inconclusive = small, poorly fitted or top-dose-only effect, or another doubt; inactive = no such curve, though single readings can be large; an effect the other way counts as inactive or inconclusive.

The text below walks through data of PubChem BioAssay (NCATS).

Test [1] is described as follows: S16 Schwann cell PMP22 intronic element firefly luciferase assay (AID 624032). Note: nearly all actives have a fitted effect of over 30% in size. Note: potency is the fitted concentration of half-maximal effect. The method, boiled down:
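Luciferase reporter of PMP22 intronic-element expression in stably transfected S16 rat Schwann cells, read by ONE-Glo luminescence after 24 h compound exposure at 37 C. Activity scaled between DMSO (0%) and positive-control PTC124; concentration-effect curves quality-classified.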

The nature of test [2]: S16 Schwann cell PMP22 intronic element beta-lactamase assay (AID 624044; calls by dose curve;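 note: 0% = DMSO and -100% = potassium clavulanate positive control; nearly all actives have a fitted effect of over 15% in size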). The note with it: S16 rat Schwann cells, PMP22 element beta-lactamase FRET, 24 h; ratio activity, negative = inhibition: at 38.3 µM (top of the series) unless noted. The method in brief: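 Beta-lactamase reporter under a PMP22 intronic regulatory element in stable S16 rat Schwann cells; 24 h compound exposure. 460 nm blue signal normalized between DMSO (0%) and potassium clavulanate, with 535 nm FRET tracking viability; curves classed by r2 and response.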

In test [3] the test system is 7G8. Briefly: qHTS profiling for inhibitors of Plasmodium falciparum proliferation (AID 504749).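 For activity, negative = inhibition: 0% = DMSO vehicle and full inhibition = artemisinin control.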 Note: nearly all actives have a fitted effect of over 60% in size. Note: potency is the fitted concentration of half-maximal effect. The note with it: P. falciparum in erythrocytes, SYBR Green DNA, 72 h; series mostly up to 12.8 µM. The method in brief: (§1)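 In a 72 h erythrocytic culture (37 C, humidified, 5% CO2) at 2.5% hematocrit and 0.3% starting parasitemia, compounds were tested; SYBR Green I in detergent lysis buffer stained parasite DNA overnight.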

In test [4] the test system is CP191. The description is as above. The note with it: P. falciparum in erythrocytes, SYBR Green DNA, 72 h; series mostly up to 28.7 µM. The method, boiled down:
as §1

In test [5] the test system is CP201. Described as above. The note with it: P. falciparum in erythrocytes, SYBR Green DNA, 72 h; series mostly up to 28.7 µM. The method, boiled down:
as §1

Test [6] has as its system CP237. The description is as above. The conditions noted are these: P. falciparum in erythrocytes, SYBR Green DNA, 72 h; series mostly up to 28.7 µM. The method in brief:
as §1

Test [7] has as its system CP291. The description is as above. The note with it: P. falciparum in erythrocytes, SYBR Green DNA, 72 h; series mostly up to 28.7 µM. The method, boiled down: as §1
Test [8] has as its system CP297. The description is as above. The note with it: P. falciparum in erythrocytes, SYBR Green DNA, 72 h; series mostly up to 28.7 µM. The method in brief: as §1
The test system of test [9] is CP315. The test is described as above. The conditions noted are these: P. falciparum in erythrocytes, SYBR Green DNA, 72 h; series mostly up to 28.7 µM. The method, boiled down: as §1
Test [10] deals with CP325. Described as above. The conditions noted are these: P. falciparum in erythrocytes, SYBR Green DNA, 72 h; series mostly up to 28.7 µM. The method in brief: as §1
Test [11] relates to CP329. Described as above. The conditions noted are these: P. falciparum in erythrocytes, SYBR Green DNA, 72 h; series mostly up to 28.7 µM. The method in brief: as §1
In test [12] the test system is DIV14. The description is as above. The note with it: P. falciparum in erythrocytes, SYBR Green DNA, 72 h; series mostly up to 28.7 µM. The method, boiled down: as §1
Test [13] relates to DIV17. Described as above. The conditions noted are these: P. falciparum in erythrocytes, SYBR Green DNA, 72 h; series mostly up to 28.7 µM. The method, boiled down:
as §1

Test [14] deals with Dd2. Described as above. The conditions noted are these: P. falciparum in erythrocytes, SYBR Green DNA, 72 h; series mostly up to 28.7 µM. The method, boiled down: as §1
The subject of test [15] is FAB9. The description is as above. The note with it: P. falciparum in erythrocytes, SYBR Green DNA, 72 h; series mostly up to 28.7 µM. The method in brief:
as §1

The subject of test [16] is PC26. The test is described as above. The conditions noted are these: P. falciparum in erythrocytes, SYBR Green DNA, 72 h; series mostly up to 28.7 µM. The method in brief:
as §1

The test system of test [17] is SC27B. The test is described as above. The conditions noted are these: P. falciparum in erythrocytes, SYBR Green DNA, 72 h; series mostly up to 28.7 µM. The method, boiled down:
as §1

Test [18] deals with TAB113. The description is as above. The conditions noted are these: P. falciparum in erythrocytes, SYBR Green DNA, 72 h; series mostly up to 28.7 µM. The method, boiled down: as §1
A short description of test [19]: qHTS assay for small molecule agonists of retinoid X receptor alpha signaling (AID 588544). The note with it: HEK293T RXRa-UAS-bla, beta-lactamase reporter, 18 h; 530 nm emission. Background: qHTS replaces the single test concentration by a dilution series.
Test [20] addresses Nuclear receptor subfamily 1 group I member 2 (Rattus norvegicus) (UniProt Q9R1A7). Briefly: qHTS assay for small molecule activators of the rat pregnane X receptor (rPXR) signaling pathway (AID 651751; call rule not given here; note: 0% is about no effect). The conditions noted are these: rPXR reporter cells, luciferase (One-Glo), 24 h.

Chain of Nuclear receptor subfamily 1 group I member 2 (Rattus norvegicus) (Q9R1A7 whole entry, looked up): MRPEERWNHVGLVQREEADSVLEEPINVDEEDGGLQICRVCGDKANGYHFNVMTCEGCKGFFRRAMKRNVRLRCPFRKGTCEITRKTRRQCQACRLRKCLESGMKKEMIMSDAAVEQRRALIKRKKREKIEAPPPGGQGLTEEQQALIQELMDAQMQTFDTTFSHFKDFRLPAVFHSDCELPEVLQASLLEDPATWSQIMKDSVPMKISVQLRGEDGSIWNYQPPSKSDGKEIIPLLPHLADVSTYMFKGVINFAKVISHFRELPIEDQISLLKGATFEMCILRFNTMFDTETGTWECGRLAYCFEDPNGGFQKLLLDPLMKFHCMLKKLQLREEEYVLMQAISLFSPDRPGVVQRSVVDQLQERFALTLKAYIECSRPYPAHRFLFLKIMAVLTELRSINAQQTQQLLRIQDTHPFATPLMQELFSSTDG

As to `COc1cc2c(cc1OC)[C@@]13CCN4CC5=CCOC6CC(=O)N2C1[C@H]6[C@@H]5C[C@@H]43` (stereo partly drawn), the Potency result in [1], in [2], in [3], in [4], in test [5] and in [6] was “inactive” each time. The Potency result in [7], in [8], in test [9], in test [10], in test [11] and in [12] was “inactive” throughout. The Potency result in [13], in test [14], in [15], in [16], in [17] and in test [18] was “inactive” each time.
Take `O=c1ccc2cc(O[C@H]3O[C@@H](CO)[C@@H](O)[C@@H](O)[C@@H]3O)c(O)cc2o1`: the Potency result in test [1], in test [3], in [4], in [5], in test [6] and in test [7] was “inactive” throughout. The Potency result in test [8], in test [9], in test [10], in [11], in test [12] and in test [14] was “inactive” throughout. The Potency result in test [15], in [16], in test [17] and in [18] was “inactive” in each case.
Regarding `C=CC1CN2CCC1CC2C(OC(=O)OCC)c1ccnc2ccc(OC)cc12` (stereo not drawn), the Potency result in test [1] and in test [2] was “inactive” each time. Moreover, the Potency in test [3] is 2.51 µM (active); in [4] it was 5.01 µM (active); in test [6], 7.08 µM (active); in [7], 12 µM (active); in test [10], 13.5 µM (active); in test [12] it was 6.01 µM (active). Moreover, the Potency in test [13] was 13.5 µM (active); in test [14] it was 5.01 µM (active); in test [15], 10 µM (active); in [16], 6.01 µM (active); in test [18] it was 8.91 µM (active).
In the case of `CNC(=O)CSP(=S)(OC)OC`, the max response in [19] is 1.61%; in [20], -3.03% (inactive) and -0.565% (inactive).
For the molecule `COc1cc(N)c(Cl)cc1C(=O)N[C@@H]1CN2CCC1CC2`, the Potency entry in test [1], in test [2], in [3], in [4], in test [5] and in test [6] was “inactive” in each case. Further, the Potency entry in test [7], in [8], in test [9], in test [10], in test [11] and in [12] was “inactive” in each case. The Potency entry in [13], in test [14], in test [15], in [16], in test [17] and in [18] was “inactive” each time.
Take `O=C1C=C2C=CC3C[C@@]2(O1)C1CCCCN31` (stereo partly drawn): the Potency in test [1] was 0.51 µM (active); in test [3], 8.91 µM (active); in test [4], 10 µM (active); in [6] it was 5.01 µM (active); in [8], 12 µM (active); in test [9], 16.9 µM (active). In addition, the Potency was 15.1 µM (active) in [13], 11.2 µM (active) in [14] and 14.1 µM (active) in [18]. Also, the Potency entry in [12] is “inactive”.
As to `CCCCCCCCCc1ccc(O)cc1`, the max response in test [19] was -5.72%; in [20], -1.03% (inactive) and 0.419% (inactive).
`O=C1C(Cl)=C(Cl)C(=O)C(Cl)=C1Cl`: the max response in test [20] was -2.19% (inactive).
Regarding `N#Cc1c(Cl)cccc1Cl`, the max response in [19] was -4.43%; in test [20] it was 2.13% (inactive).
As for `CCC(C)C1O[C@]2(C=CC1C)CC1CC(C/C=C(\C)[C@H](OC3CC(OC)C(O[C@H]4CC(OC)[C@@H](O)C(C)O4)C(C)O3)[C@@H](C)/C=C/C=C3\COC4C(O)C(C)=C[C@H](C(=O)O1)[C@@]34O)O2` (stereo partly drawn), the Potency entry in test [2] was “inactive”. For the same molecule, the Potency in test [3] was 10 µM (active); in test [4], 7.94 µM (active); in test [5] it was 16.9 µM (active); in test [7], 10.7 µM (active); in [8], 13.5 µM (active); in [11], 9.53 µM (active). The Potency in test [12] was 12 µM (active); in test [13], 12 µM (active); in [14], 11.2 µM (active); in test [16] it was 7.57 µM (active); in test [17], 11.2 µM (active).
Consider `CC([C@H](O)c1ccccc1)N(C)C` (stereo partly drawn), for which the Potency result in test [1], in [2], in [4], in test [5], in test [7] and in test [8] was “inactive” in each case. The Potency result in test [9], in test [10], in test [11], in test [15], in test [16] and in test [17] was “inactive” in each case. Also, the Potency result in [18] was “inactive”. Also, in [3], the Potency was 11.2 µM (active).
`CNC(C)[C@@H](O)c1ccccc1` (stereo partly drawn): the Potency entry in [1], in test [2], in test [4], in [5], in test [6] and in test [7] was “inactive” in each case. For the same molecule, the Potency result in [9], in [10], in test [11], in test [12], in test [13] and in test [14] was “inactive” each time. Further, the Potency entry in [15], in test [16], in test [17] and in [18] was “inactive” each time.
For `CNC(=O)Oc1cccc2c1OC(C)(C)O2`, the max response in test [19] is -5.16%; in test [20], 2.1% (inactive).
Taken in the same sequence, the figures for `O=C(O)COc1cc(Cl)c(Cl)cc1Cl` were 28.5% and -2.98% (inactive).
Take `CC(C)OC(=O)Nc1cccc(Cl)c1`: the max response in [19] is -7.86%.
In the case of `CCC(=O)Nc1ccc(Cl)c(Cl)c1`, the max response in [19] was 4.16%; in test [20], 6.65% (inactive).
Take `CC(C)N1C(=O)c2ccccc2NS1(=O)=O`: the max response is -6.21% in test [19] and -1.76% (inactive) in test [20].
As for `CCc1cccc(C)c1N(C(=O)CCl)C(C)COC` (stereo not drawn), in test [20], the max response was 14% (inactive).
On to `COP(N)(=O)SC` (stereo not drawn), for which the max response in test [19] was -14.8% and -10.1%; in test [20] it was -2.32% (inactive) and -2.07% (inactive).
Regarding `COc1nc(NC(C)C)nc(NC(C)C)n1`, the max response is 21.4% in [19] and -2.09% (inactive) in [20].
`CC(C)CC(CN)CC(=O)O` (stereo not drawn): the Potency entry in [1] and in [2] was “inactive” throughout.
`CC(C)Nc1nc(Cl)nc(NC(C)C)n1`: the max response in test [19] was 7.09%; in test [20] it was -1.62% (inactive).
In the case of `CC(C)(C)C(=O)C(Oc1ccc(Cl)cc1)n1cncn1` (stereo not drawn), the max response in test [19] is 16% and -16.7%.
